Assay results: PubChem BioAssay (NCI)
About 79,000 compounds went through this panel and 15% of them were active in at least one assay; those are over-represented in the sample as a whole. No stated cut-off is given here; in the data, active means growth inhibition above about 70%; inactive means the rest.

Key:
[1] = NCI Yeast Anticancer Drug Screen. Data for the rad50 strain (AID 155);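 further: 0% = growth of vehicle-only cultures of the same strain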; settings: S. cerevisiae rad50 strain growth inhibition; at 50.0 µM; stronger effect = higher value
Method in brief: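 Yeast carrying a defined DNA repair defect were exposed to test compounds, and growth was compared with vehicle-treated controls to give percent inhibition.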

[2] = NCI Yeast Anticancer Drug Screen. Data for the mec2-1 strain (AID 157); settings: S. cerevisiae mec2-1 strain, at 50.0 µM, stronger effect = higher value
Method in brief: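 Using mec2-1 yeast: add compound, measure growth, express inhibition versus vehicle-treated cultures.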

[3] = NCI Yeast Anticancer Drug Screen. Data for the sgs1 mgt1 strain (AID 161);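 further: 0% = growth of cultures given vehicle only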; settings: S. cerevisiae sgs1 mgt1 strain, at 50.0 µM, stronger effect = higher value
Method in brief: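 Yeast cells carrying a defined DNA-repair defect were exposed to test compounds. Growth inhibition was measured relative to vehicle-treated controls.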

[4] = NCI Yeast Anticancer Drug Screen. Data for the cln2 rad14 strain (AID 165);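 further: 0% = growth equal to vehicle treated cultures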; settings: S. cerevisiae cln2 rad14 strain, at 50.0 µM, stronger effect = higher value
Method in brief: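 Yeast strain cln2 rad14, bearing defects in cell cycle control and DNA repair, serves as the test system; values reflect growth inhibition compared with vehicle.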

[5] = NCI Yeast Anticancer Drug Screen. Data for the bub3 strain (AID 167); settings: S. cerevisiae bub3 mutant strain, at 50.0 µM, stronger effect = higher value
Method in brief: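 Compounds were applied to a genetically altered yeast strain carrying a cell-cycle control defect. Growth inhibition was scored against vehicle-treated controls.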

[6] = NCI Yeast Anticancer Drug Screen. Data for the mlh1 rad18 strain (AID 175); settings: S. cerevisiae mlh1 rad18 strain growth inhibition; at 50.0 µM; stronger effect = higher value
Method in brief: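 Steps: expose repair-defective yeast to compound; measure growth; express inhibition against vehicle-treated controls.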

Measured: growth inhibition

CC1(C)C2CC3C(=CCCC3C(=O)O)C1C2 (stereo not drawn)
inactive: [1] 11.4% | [2] 15.3% | [3] -8.55% | [4] 9.8% | [5] 11.1% | [6] 12.8%

CCCOC(=O)c1ccccc1Cl
inactive: [1] 31.1% | [2] 22.5% | [3] 23.1% | [4] 13.4% | [5] 11.6% | [6] 24.1%

Cn1c(=O)c2[nH]c(N/N=N/c3nncs3)nc2n(C)c1=O
inactive: [1] -67.5% | [2] -117% | [3] -51.9% | [4] -19.8% | [5] -19.4% | [6] -117%

COC(=Nc1cccc2ccccc12)Nc1cccc2ccccc12
inactive: [1] 1.95% | [2] -3.5% | [3] -4.35% | [4] 7.95% | [5] -2.3% | [6] -2%

CC1(C)CC2C(C1=O)C1(C)CCCC2(C)C1=O (stereo not drawn)
inactive: [1] -11.8% | [2] -7.1% | [3] -26.6% | [4] -14.8% | [5] 3% | [6] -46.5%

CC(C)C(CC(=O)O)C(=O)O (stereo not drawn)
inactive: [1] 3.8% | [2] -1.35% | [3] 10.2% | [4] -8% | [5] 3.95% | [6] 4.65%

O=C(NC(NC(NC(=O)c1ccc([N+](=O)[O-])cc1)c1ccc([N+](=O)[O-])cc1)c1ccc([N+](=O)[O-])cc1)c1ccc([N+](=O)[O-])cc1 (stereo not drawn)
inactive: [1] 3.35% | [2] -10.4% | [3] 1.65% | [4] -24.9% | [5] -5.3% | [6] -7.95%

C/C(=C/c1ccccc1)C(=O)O
inactive: [1] -3.8% | [2] -18.8% | [3] -22% | [4] -20.1% | [5] -20.8% | [6] -2.45%

CN(C(=O)c1ccco1)C(=S)N1CCN(c2ccccc2)CC1
inactive: [1] -17% | [2] -1.95% | [3] -0.7% | [4] 10.2% | [5] 13.8% | [6] -13.3%

Brc1ccccc1/C=N\N=C\c1ccccc1Br
inactive: [1] 12.9% | [2] 2.5% | [3] 12.2% | [4] -5.25% | [5] -6.4% | [6] 5.35%

N=c1ccc2nc(N)nn(O)c-2c1
inactive: [1] -1.2% | [2] 12.1% | [3] 2.9% | [4] -3.4% | [5] -37.3% | [6] -44%

Cn1cnc([N+](=O)[O-])c1Sc1nnc(C(F)(F)F)n1C
inactive: [1] -7.6% | [2] -6.95% | [3] -9.65% | [4] 7.5% | [5] 3.6% | [6] -6.95%

Cc1nc2cncnc2n(CCN2CCOCC2)c1=O
inactive: [1] 15.1% | [2] 16.2% | [3] 23.2% | [4] -2.35% | [5] -2.45% | [6] 20.4%

CC(=O)c1cc(C(C)(C)C)ccc1O
inactive: [1] 17.8% | [2] 4.8% | [3] 7.8% | [4] 9.65% | [5] 26.1% | [6] 12.8%

Cc1cc(N2CCOCC2)nc2ccc(Cc3ccc4nc(N5CCOCC5)cc(C)c4c3)cc12
inactive: [1] 13.5% | [2] -10.2% | [3] -32.2% | [4] -24.2% | [5] -4.65% | [6] -4.4%

C(=C\c1cc(CCc2nc3ccccc3[nH]2)[nH]n1)/c1ccccc1
inactive: [1] -4.4% | [2] -16.5% | [3] -12.3% | [4] 22.6% | [5] -4.25% | [6] -15.2%

CN1C(c2ccccc2)NC(=O)C12CCN(CCCC(=O)c1ccccc1)CC2 (stereo not drawn)
inactive: [1] 63.5% | [2] 39.7% | [3] 53.2% | [4] 19.5% | [5] 17.9% | [6] 45.2%

O=C(Nc1ccc(C(F)(F)F)cc1[N+](=O)[O-])C(=O)Nn1c(=S)[nH]c2ccccc2c1=O
inactive: [1] 20.3% | [2] 11.7% | [3] -4.65% | [4] 18.5% | [5] 7.9% | [6] 23.1%

CN(C)c1nc2ccccn2c1C(=O)c1ccccc1
inactive: [1] 4.85% | [2] -0.1% | [3] -12.8% | [4] -19.4% | [5] -0.6% | [6] -5.5%

O=C(O)C(Cc1ccsc1)C(=O)O
inactive: [1] -10.1% | [2] 1.1% | [3] -6.6% | [4] -17% | [5] -6.45% | [6] 12.4%

CC(C)=C=CC(C)(C)NS(=O)(=O)NC(C)(C)C=C=C(C)C
inactive: [1] 12.5% | [2] -9.85% | [3] 2.4% | [4] 3.35% | [5] -16.6% | [6] 8.35%

N#CCc1nc(-c2cc3ccccc3oc2=O)cs1
inactive: [1] 31.4% | [2] 16.3% | [3] -12.4% | [4] 3.7% | [5] 0.75% | [6] -57%

c1ccc([P+](Cc2ccc(C[P+](c3ccccc3)(c3ccccc3)c3ccccc3)cc2)(c2ccccc2)c2ccccc2)cc1
inactive: [1] 48.2% | [2] 35.6% | [3] 29.4% | [4] 40.5% | [5] 47.9% | [6] 37.5%

COc1cc(C(=O)CCCC(=O)O)cc(OC)c1OC
inactive: [1] -9.15% | [2] 3.4% | [3] 19.6% | [4] 5.85% | [5] 16.3% | [6] 5.3%

CC(=O)N(C(C)=O)c1ccc2c3c(cccc13)CC2
inactive: [1] 0% | [2] -3.9% | [3] 2.6% | [4] -19.1% | [5] 8.1% | [6] -1.2%

CC1=NN(C(=O)c2ccccc2)C(=O)C1N=Nc1ccc([N+](=O)[O-])cc1 (stereo not drawn)
inactive: [1] -3.3% | [2] -5.5% | [3] -2.5% | [4] -10.8% | [5] 0% | [6] -3.35%

Clc1ccccc1N=Cc1ccc(C=Nc2ccccc2Cl)cc1
inactive: [1] 26.9% | [2] 23.8% | [3] 34% | [4] 3.3% | [5] 38.5% | [6] 25.9%

Cc1c(N2CCCC2)cc2c(c1-n1cccc1)C(C)(C)CC2(C)C
inactive: [1] -21% | [2] -14.2% | [3] 1.55% | [4] 16.3% | [5] 6.7% | [6] 2.8%

Cc1cc(C)c(COCc2c(C)cc(C)cc2C)c(C)c1
inactive: [1] 19% | [2] 10.1% | [3] -0.55% | [4] -34.1% | [5] -2% | [6] 12.8%

CC1(C)CC2CC(CC(C)(C)C2=O)C1=O
inactive: [1] -8.65% | [2] -11% | [3] -0.7% | [4] 5.05% | [5] 7.9% | [6] -1.75%

CN=C1C=C(/N=C2/C=C(N/C(=C\C#N)C(C)(C)O)OC2(C)C)OC1(C)C
inactive: [1] -10.6% | [2] -5.3% | [3] 13.6% | [4] 7.1% | [5] 23.9% | [6] 28.6%

CCOC(=O)N1C2c3ccccc3C3C(C21)N3C(=O)OCC (stereo not drawn)
inactive: [1] -0.3% | [2] -12.3% | [3] 0.3% | [4] 1.95% | [5] 3.9% | [6] -11.4%

CC(=O)c1cc2c(cc1C)C(C)=C(C)C2(C)C
inactive: [1] -3.1% | [2] -2.35% | [3] 1.55% | [4] -13.4% | [5] 0.65% | [6] -2.9%

O=C1c2ccccc2C(=O)N1C[P+](c1ccccc1)(c1ccccc1)c1ccccc1
inactive: [1] 41.9% | [2] 28.8% | [3] 32.4% | [4] 16.2% | [5] 2.25% | [6] 12.4%

c1cnc2ncncc2n1
inactive: [1] -2.6% | [2] 32.4% | [3] -8.55% | [4] 28.8% | [5] 14.4% | [6] 12.5%

Nc1nc(=O)n(CCCOc2ccc([N+](=O)[O-])c(Cl)c2)cc1-c1ccc(Cl)c(Cl)c1
inactive: [1] -1.2% | [2] -8.2% | [3] -5.4% | [4] -21.4% | [5] -3.15% | [6] 6.2%

Cc1cc(=O)[nH]c(N/N=C/c2ccc(O)cc2)n1
inactive: [1] -28.9% | [2] -44.5% | [3] -14.7% | [4] 2.65% | [5] -30.4% | [6] -26.8%

NCC(O)C(F)(F)F (stereo not drawn)
inactive: [1] -5.2% | [2] -7.9% | [3] -27.3% | [4] -15.1% | [5] 1.75% | [6] -14.5%
